L3MBTL1 inh: qHTS Assay for the Inhibitors of L3MBTL1 | Potency, µM (titrated, usually from 57.1 µM), for inactives: at the highest dose activity, negative = inhibition, actives largely listed as inhibitors | 0.66% of 230,000 active | AlphaScreen L3MBTL1–H3K9me1 peptide binding; note: % is set by controls: 0 for no effect and ±100 for the full control effect; nearly all actives have a fitted effect of over 60% in size
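AlphaScreen assay: L3MBTL1 (50 nM final) was preincubated 30 min at room temperature with biotinylated H3(1-15)K9me1 peptide (75 nM final), then 30 min with library compounds; streptavidin donor and nickel chelate acceptor beads (10 ug/mL final) added, 30 min dark.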
G9a inh: qHTS Assay for Inhibitors of Histone Lysine Methyltransferase G9a; Potency, µM (titrated, usually from 102 µM), for inactives: top-dose activity, negative = inhibition, most hits filed as inhibitors; G9a H3K9 monomethylation, AlphaScreen, 2 h; 8.8% of 350,000 active; Histone-lysine N-methyltransferase EHMT2 (Homo sapiens), Q96KQ7; AID 504332, 2011; note: % is set by controls: 0 for no effect and ±100 for the full control effect; nearly all actives have a fitted effect of over 75% in size
Target sequence (Q96KQ7 913-1193 limits assumed): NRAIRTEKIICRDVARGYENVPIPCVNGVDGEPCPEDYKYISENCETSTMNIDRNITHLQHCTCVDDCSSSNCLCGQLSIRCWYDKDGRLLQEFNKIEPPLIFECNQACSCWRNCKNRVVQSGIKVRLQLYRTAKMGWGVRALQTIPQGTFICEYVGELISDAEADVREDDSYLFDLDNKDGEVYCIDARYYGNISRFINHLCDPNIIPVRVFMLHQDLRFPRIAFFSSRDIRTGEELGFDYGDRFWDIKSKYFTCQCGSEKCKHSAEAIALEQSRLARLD
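G9a (20 nM) preincubated 15 min RT with compounds, then 500 nM biotinylated H3K9 peptide and 20 uM SAM added; 2 h RT reaction. Monomethyl-H3K9 product detected by AlphaScreen with anti-H3K9me1 antibody, streptavidin donor and anti-rabbit IgG acceptor beads.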
JMJD2A Tudor: qHTS Assay for Inhibitors of JMJD2A-Tudor Domain; AlphaScreen JMJD2A-Tudor / H3K4me3 peptide binding; Potency, µM (doses to about 114 µM), for the others: at the highest dose activity change, negative = inhibition, usual class: inhibitors; 4.4% of 390,000 active; note: % is set by controls: 0 for no effect and ±100 for the full control effect; nearly all actives have a fitted effect of over 50% in size
BAZ2B inh: qHTS Assay for Inhibitors of BAZ2B; AlphaScreen BAZ2B-H3K14Ac peptide displacement; AID 504333, 2011; 4.4% of 360,000 active; Potency, µM (highest dose often 114 µM), inactives show at the top dose activity change, negative = inhibition, usual class: inhibitors; Bromodomain adjacent to zinc finger domain protein 2B (Homo sapiens), Q9UIF8; note: % is set by controls: 0 for no effect and ±100 for the full control effect; nearly all actives have a fitted effect of over 60% in size
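AlphaScreen displacement of biotin-H3(5-23)K14Ac peptide (50 nM final) from BAZ2B (50 nM final) in PBS pH 7.4, 0.01% Tween-20; complex preformed 30 min RT, then compounds (top 110 uM) 30 min RT, beads 20 min dark.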
HP1b chromo inh: HTS for Inhibitors of HP1-beta Chromodomain Interactions with Methylated Histone Tails; AID 540317, 2011; AlphaScreen HP1-beta / biotin-H3K9me3 peptide binding; 0.56% of 390,000 active; Potency, µM (highest dose often 114 µM), without a hit: at the highest dose activity change, negative = inhibition, usual class: inhibitors; Chromobox protein homolog 1 (Homo sapiens), P83916; note: nearly all actives have a fitted effect of over 70% in size
Target sequence (P83916 whole entry, looked up): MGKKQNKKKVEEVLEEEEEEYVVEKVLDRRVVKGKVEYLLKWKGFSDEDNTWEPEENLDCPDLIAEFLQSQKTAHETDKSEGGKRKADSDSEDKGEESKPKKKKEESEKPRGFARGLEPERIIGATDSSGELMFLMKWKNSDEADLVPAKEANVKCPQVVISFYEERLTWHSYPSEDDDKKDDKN
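HP1-beta protein (50 nM final) preincubated 30 min at room temperature with biotinylated H3(1-18)K9me3 peptide (50 nM) in PBS pH 7.4, 0.01% Tween-20, then compound added for 30 min. AlphaScreen streptavidin donor/nickel chelate acceptor beads (10 ug/mL final), 30 min dark, luminescence read.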
* hit, by the source's call; ? = inconclusive; . = no result shown; ! = repeats disagree; [ ] = dose if it differs, or a comment. An excerpt weighted towards active compounds, which were near 11% of everything screened. Calls come from the whole dose curve; as a rule, active = well fitted inhibition curve with a large enough effect; inconclusive = small, poorly fitted or top-dose-only effect; inactive = no such curve, though single readings can be large or run the other way. Potency is the fitted concentration of half-maximal effect.

SMILES	L3MBTL1 inh	G9a inh	JMJD2A Tudor	BAZ2B inh	HP1b chromo inh
Cc1cc(C)cc(-n2c(SCC(=O)NC3CCCCC3)nc3c([nH]c4ccccc43)c2=O)c1	.	-3.2%[59 µM]	9.0%	1.3%	29.7%[57 µM]
O=C(Nc1nnc(C2=COCCO2)o1)c1ccc([N+](=O)[O-])cc1	.	?	50.1µM*	35.5µM*	41.1%
O=C(O)c1cccc(-c2ccccc2)c1O	.	.	-12.4%	.	29.4%
CCOc1ccc(/C=N/N2CCN(Cc3ccccc3)CC2)cc1	?	39.8µM*	?	50.1µM*	?
Cc1c(N2CCCC2)cc2c(c1NC(=O)c1ccccc1Cl)C(C)(C)CC2(C)C	-22.2%	28.2µM*	-33.8%	-36.6%	6.2%
COC(=O)CSc1nc(-c2cccs2)ccc1C#N	4.0%	31.6µM*	-2.9%	10.7%	37.5%
C=CCn1c(COC)nnc1SCC(=O)c1ccc(F)cc1	-4.0%[11.4 µM]	3.55µM*	39.8µM*	25.7%	-40.6%
CCCCNC(=O)NC1(C(F)(F)F)Oc2ccccc2O1	.	?	-20.3%	40.6%	27.3%
Cc1cc(-c2c(C)[nH]n(-c3ccc(Cl)cc3)c2=O)n[nH]1	-28.0%	1.4%	?	28.2µM*	7.6%
O=C(O)C/C(=C\c1cc2c(cc1Br)OCO2)c1nc2ccccc2s1	.	10µM*	-7.7%	-12.0%	-13.2%
NC(=S)N/N=C/c1ccc(-c2cc(Cl)ccc2Cl)o1	.	-5.7%	?	-2.4%	-9.2%
O=C(CN1CCN(c2cccc(C(F)(F)F)c2)CC1)N(C1CCCC1)C1CCS(=O)(=O)C1 (centres undefined)	0.9%	26.4%[12.7 µM]	-9.8%	8.4%	25.6%
CCN(CC)S(=O)(=O)c1cccc(-c2n[nH]c(=S)n2/N=C/c2ccc(OC(F)F)cc2)c1	-17.7%	1.78µM*	?	?	?
COC(=O)c1ccc(NC(=O)c2c(Br)cnn2C)cc1	.	7.94µM*	-9.3%	-14.9%	-4.5%
O=C(O)c1cccc(CN2C(=O)S/C(=C/c3ccccc3[N+](=O)[O-])C2=O)c1	-23.6%	?	-25.4%	-24.9%	-0.7%
CCOC(=O)Cc1csc(SCC(=O)Nc2nccs2)n1	1.7%	50.1µM*	-10.3%	7.0%	21.8%
COc1ccc(OC)c(CNC(=O)CCc2c(C)nc3c(c2C)c(=O)n(C)c(=O)n3C)c1	.	-1.1%[59 µM]	-0.3%	-12.4%	28.5%
CC(C)C1Oc2cc3oc(=O)ccc3cc2C1=O (centres undefined)	-0.5%	79.4µM*	0.7%	-12.4%	32.7%
COc1ccc(-n2c(=O)c(C)nc3cnc(N4CCNCC4)nc32)cc1	.	-4.0%[12.7 µM]	.	.	.
Cn1c(/C(C#N)=N/O)nc2ccccc21	-1.4%	?	?	70.8µM*	6.8%
O=C(NCCCN1CCOCC1)c1ccc2ccccc2c1	25.6%	-14.0%	-16.6%	?	8.0%
CC12CCC(C(=O)NCc3ccccn3)(OC1=O)C2(C)C (centres undefined)	.	?	?	79.4µM*	19.4%
COc1c(-c2ccc(O)c(O)c2)oc2cc(O)cc(O)c2c1=O	.	-21.7%[12.7 µM]	?	35.5µM*	2.2%
CCCc1cc(=O)oc2c(C)c3c(cc12)CN(CCc1ccc(Cl)cc1)CO3	.	3.2%[59 µM]	-22.9%	-8.8%	43.8%
COc1ccccc1C(=O)NCc1nc2cccnc2n1Cc1ccc(F)cc1	.	4.8%[59 µM]	-11.0%	-0.1%	25.5%[57 µM]
COc1ccc(C(=O)N2CCn3c(C)ccc3C2C)cc1 (centres undefined)	-8.4%[11.4 µM]	?	-21.8%	-32.1%	11.5%
CCN1CCN(C(=O)CS(=O)Cc2nc(-c3ccc(OC)cc3)oc2C)CC1 (centres undefined)	.	70.8µM*	-4.9%	-5.0%	.
N#Cc1cccc(-c2nccc(NCc3cccnc3)n2)c1	.	15.2%[0.501 µM]	.	.	.

High-throughput results (PubChem BioAssay)
